From publication PMC12529666, “Dysregulation of AGO2-miRNA dynamics underlies the AGO2-associated Lessel–Kreienkamp syndrome”

What was measured:
Experiment in all cases: RNA Bind-n-Seq (nitrocellulose filter binding and sequencing); miR-122 guide loaded in AGO2; 60 min incubation; 30 mM Tris pH 8.0, 100 mM potassium acetate, 2 mM magnesium acetate, 0.5 mM TCEP, 0.005% NP-40, 0.01 mg/ml yeast tRNA; 3 nM AGO2-miR-122, 100 nM RNA library; 60; high values mean tight binding
Details in all cases: protein: recombinant; tags: His6 (N-terminal, pFastBac HTA)
[1] = biological target: AGO2 WT (phosphosite mutant background) (Homo sapiens, UniProt Q9UKV8 1-859, S387D;S824A;S828D;S831D;S834A)
Outline: (§1)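 His-tagged AGO2 was expressed in Sf9 insect cells by baculovirus, loaded with a synthetic guide RNA, and purified by Ni-NTA and a biotinylated capture oligo. Bound RNA was extracted, reverse-transcribed, barcode-amplified and Illumina-sequenced. Fold enrichment is each sequence's read fraction divided by its input-library read fraction.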

AGO2 L192P = AGO2 L192P (Homo sapiens, UniProt Q9UKV8 1-859, L192P;S387D;S824A;S828D;S831D;S834A)
Outline: as §1

AGO2 A367P = AGO2 A367P (Homo sapiens, UniProt Q9UKV8 1-859, A367P;S387D;S824A;S828D;S831D;S834A)
Outline: as §1

AGO2 T357M = AGO2 T357M (Homo sapiens, UniProt Q9UKV8 1-859, T357M;S387D;S824A;S828D;S831D;S834A)
Outline: as §1

AGO2 F182del = AGO2 F182del (Homo sapiens, UniProt Q9UKV8 1-859, S387D;S824A;S828D;S831D;S834A;del182-182)
Outline: as §1

AGO2 F182del, sequence (Q9UKV8 other isoform, or with tags, fused parts or gaps S387D;S824A;S828D;S831D;S834A;del182-182): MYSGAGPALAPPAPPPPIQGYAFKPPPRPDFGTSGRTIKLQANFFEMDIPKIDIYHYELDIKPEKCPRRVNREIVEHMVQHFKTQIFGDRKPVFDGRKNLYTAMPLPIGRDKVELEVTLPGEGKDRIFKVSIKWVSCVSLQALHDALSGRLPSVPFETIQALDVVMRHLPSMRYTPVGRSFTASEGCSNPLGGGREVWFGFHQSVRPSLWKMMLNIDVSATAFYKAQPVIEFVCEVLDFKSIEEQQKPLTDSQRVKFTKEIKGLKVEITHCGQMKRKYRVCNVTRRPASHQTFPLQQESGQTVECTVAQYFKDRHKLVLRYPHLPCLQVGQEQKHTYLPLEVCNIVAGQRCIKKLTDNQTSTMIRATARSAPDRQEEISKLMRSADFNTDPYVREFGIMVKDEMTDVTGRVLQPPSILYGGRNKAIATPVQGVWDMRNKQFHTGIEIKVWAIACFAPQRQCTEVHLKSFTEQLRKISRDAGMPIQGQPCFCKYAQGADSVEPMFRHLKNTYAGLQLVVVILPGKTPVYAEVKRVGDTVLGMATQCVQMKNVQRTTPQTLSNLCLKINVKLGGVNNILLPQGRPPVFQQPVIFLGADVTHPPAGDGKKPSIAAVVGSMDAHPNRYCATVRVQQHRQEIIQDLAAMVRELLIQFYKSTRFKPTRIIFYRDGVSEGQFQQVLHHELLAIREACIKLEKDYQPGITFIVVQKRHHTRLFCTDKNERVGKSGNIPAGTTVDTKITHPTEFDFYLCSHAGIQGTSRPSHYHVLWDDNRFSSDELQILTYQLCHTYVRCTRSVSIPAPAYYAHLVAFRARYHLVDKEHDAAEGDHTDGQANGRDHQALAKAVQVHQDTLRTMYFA
AGO2 L192P, sequence (Q9UKV8 whole entry L192P/S387D/S824A/S828D/S831D/S834A): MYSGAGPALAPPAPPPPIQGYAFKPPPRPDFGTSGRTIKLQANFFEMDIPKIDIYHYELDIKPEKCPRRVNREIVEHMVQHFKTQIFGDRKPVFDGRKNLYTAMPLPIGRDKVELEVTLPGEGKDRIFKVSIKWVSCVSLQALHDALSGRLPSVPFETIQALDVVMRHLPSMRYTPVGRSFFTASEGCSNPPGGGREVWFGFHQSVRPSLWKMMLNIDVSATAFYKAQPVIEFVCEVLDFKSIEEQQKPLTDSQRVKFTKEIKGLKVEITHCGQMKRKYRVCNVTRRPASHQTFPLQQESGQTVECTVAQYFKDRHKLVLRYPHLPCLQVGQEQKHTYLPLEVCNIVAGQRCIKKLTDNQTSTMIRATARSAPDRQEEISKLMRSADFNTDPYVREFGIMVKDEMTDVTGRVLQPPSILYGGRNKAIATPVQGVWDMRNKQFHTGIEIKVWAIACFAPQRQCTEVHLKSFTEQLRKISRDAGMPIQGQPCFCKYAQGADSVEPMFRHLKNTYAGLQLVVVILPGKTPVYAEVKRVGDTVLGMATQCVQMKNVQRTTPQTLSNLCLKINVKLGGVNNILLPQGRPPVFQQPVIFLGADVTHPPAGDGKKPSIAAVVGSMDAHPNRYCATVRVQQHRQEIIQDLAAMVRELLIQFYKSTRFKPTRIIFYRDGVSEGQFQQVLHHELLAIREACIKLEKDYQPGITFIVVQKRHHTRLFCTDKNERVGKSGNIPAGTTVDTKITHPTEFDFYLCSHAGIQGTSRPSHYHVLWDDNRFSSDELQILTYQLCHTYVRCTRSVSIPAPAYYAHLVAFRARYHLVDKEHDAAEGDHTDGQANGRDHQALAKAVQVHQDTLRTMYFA
AGO2 WT (phosphosite mutant background), sequence (Q9UKV8 whole entry S387D/S824A/S828D/S831D/S834A): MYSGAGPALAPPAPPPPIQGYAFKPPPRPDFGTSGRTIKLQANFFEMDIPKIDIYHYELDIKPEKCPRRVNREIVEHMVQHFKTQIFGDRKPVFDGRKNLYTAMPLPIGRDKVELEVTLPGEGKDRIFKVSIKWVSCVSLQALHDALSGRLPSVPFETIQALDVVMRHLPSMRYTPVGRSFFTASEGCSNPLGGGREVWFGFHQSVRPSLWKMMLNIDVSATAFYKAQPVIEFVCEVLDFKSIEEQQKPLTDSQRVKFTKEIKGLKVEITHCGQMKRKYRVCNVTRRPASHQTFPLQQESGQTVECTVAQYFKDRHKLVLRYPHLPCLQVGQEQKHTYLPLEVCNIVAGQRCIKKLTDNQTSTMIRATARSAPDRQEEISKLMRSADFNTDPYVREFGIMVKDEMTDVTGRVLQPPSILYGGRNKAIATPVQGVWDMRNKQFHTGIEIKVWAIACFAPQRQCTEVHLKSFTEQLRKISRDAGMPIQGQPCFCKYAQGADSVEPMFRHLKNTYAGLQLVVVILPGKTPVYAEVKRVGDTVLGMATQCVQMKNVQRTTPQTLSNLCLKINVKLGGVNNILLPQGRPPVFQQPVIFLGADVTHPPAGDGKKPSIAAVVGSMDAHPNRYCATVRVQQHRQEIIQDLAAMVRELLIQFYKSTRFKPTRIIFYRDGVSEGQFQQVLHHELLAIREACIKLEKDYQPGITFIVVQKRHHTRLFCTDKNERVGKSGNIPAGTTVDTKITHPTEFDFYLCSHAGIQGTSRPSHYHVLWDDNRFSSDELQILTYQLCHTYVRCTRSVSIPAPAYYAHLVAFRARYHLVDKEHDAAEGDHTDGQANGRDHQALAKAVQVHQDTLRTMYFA
AGO2 A367P, sequence (Q9UKV8 whole entry A367P/S387D/S824A/S828D/S831D/S834A): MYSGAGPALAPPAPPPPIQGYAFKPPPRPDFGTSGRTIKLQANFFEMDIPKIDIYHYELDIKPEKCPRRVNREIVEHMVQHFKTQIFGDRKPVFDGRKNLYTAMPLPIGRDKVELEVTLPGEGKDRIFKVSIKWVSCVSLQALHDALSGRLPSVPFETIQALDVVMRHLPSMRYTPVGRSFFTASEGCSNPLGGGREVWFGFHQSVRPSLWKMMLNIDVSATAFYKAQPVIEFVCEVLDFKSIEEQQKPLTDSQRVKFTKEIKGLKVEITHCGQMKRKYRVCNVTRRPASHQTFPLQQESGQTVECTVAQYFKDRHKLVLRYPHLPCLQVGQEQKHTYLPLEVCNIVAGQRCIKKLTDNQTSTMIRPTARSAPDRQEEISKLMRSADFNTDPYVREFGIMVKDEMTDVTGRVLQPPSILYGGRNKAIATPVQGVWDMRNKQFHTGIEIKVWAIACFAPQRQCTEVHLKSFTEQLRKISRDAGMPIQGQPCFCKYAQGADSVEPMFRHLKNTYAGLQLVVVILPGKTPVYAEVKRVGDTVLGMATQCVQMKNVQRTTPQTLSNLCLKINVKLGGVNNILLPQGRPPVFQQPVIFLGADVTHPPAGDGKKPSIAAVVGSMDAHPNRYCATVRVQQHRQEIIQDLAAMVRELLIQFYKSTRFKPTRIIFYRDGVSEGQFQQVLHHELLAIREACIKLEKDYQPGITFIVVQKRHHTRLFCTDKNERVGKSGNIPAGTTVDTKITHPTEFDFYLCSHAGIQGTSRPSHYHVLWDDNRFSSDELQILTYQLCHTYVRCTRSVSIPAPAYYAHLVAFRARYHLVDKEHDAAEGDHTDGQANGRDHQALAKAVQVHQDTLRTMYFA
AGO2 T357M, sequence (Q9UKV8 whole entry T357M/S387D/S824A/S828D/S831D/S834A): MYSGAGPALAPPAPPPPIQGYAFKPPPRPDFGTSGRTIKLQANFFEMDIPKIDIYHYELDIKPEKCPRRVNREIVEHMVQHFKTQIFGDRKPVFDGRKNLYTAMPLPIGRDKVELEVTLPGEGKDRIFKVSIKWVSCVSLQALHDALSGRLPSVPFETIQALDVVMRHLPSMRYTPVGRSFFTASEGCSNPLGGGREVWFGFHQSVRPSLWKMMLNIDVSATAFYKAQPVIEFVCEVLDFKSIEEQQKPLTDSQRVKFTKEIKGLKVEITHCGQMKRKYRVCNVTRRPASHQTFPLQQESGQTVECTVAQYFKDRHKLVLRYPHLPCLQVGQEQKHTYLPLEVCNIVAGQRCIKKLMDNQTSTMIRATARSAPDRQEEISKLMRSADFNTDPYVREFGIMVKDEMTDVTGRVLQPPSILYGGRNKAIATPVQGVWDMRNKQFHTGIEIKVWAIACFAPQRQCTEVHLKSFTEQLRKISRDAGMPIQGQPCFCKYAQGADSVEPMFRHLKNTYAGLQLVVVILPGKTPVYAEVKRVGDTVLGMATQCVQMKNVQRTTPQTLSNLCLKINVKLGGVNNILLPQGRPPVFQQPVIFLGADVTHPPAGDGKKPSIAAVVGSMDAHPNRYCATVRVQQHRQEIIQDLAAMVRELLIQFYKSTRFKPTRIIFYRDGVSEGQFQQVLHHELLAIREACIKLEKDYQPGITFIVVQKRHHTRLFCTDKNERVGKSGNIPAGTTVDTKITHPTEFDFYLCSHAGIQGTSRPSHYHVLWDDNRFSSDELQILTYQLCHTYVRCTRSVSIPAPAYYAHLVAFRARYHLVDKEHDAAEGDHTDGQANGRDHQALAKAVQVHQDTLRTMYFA

Binder	binding signal [1]	binding signal (AGO2 L192P)	binding signal (AGO2 A367P)	binding signal (AGO2 T357M)	binding signal (AGO2 F182del)
ACGTCCCA (ssRNA, constant regions annealed to DNA blockers; guide miR-122 5' phosphate) RNA 1: GAGUUCUACAGUCCGACGAUCCCAACACGUCCCACACCUGGAAUUCUCGGGUGCCAA RNA 2: UGGAGUGUGACAAUGGUGUUUG DNA 1: GATCGTCGGACTGTAGAACTC DNA 2: TTGGCACCCGAGAATTCCA	0.127 fold enrichment over input	0.569 fold enrichment over input	0.255 fold enrichment over input	0.637 fold enrichment over input	0.446 fold enrichment over input
GCGCTCCA (ssRNA, constant regions annealed to DNA blockers; guide miR-122 5' phosphate) RNA 1: GAGUUCUACAGUCCGACGAUCCCAACGCGCUCCACACCUGGAAUUCUCGGGUGCCAA RNA 2: UGGAGUGUGACAAUGGUGUUUG DNA 1: GATCGTCGGACTGTAGAACTC DNA 2: TTGGCACCCGAGAATTCCA	1.63 fold enrichment over input	3.25 fold enrichment over input	2.69 fold enrichment over input	1.03 fold enrichment over input	6.7 fold enrichment over input
ATATTCCA (ssRNA, constant regions annealed to DNA blockers; guide miR-122 5' phosphate) RNA 1: GAGUUCUACAGUCCGACGAUCCCAACAUAUUCCACACCUGGAAUUCUCGGGUGCCAA RNA 2: UGGAGUGUGACAAUGGUGUUUG DNA 1: GATCGTCGGACTGTAGAACTC DNA 2: TTGGCACCCGAGAATTCCA	0.121 fold enrichment over input	0.564 fold enrichment over input	0.22 fold enrichment over input	0.646 fold enrichment over input	0.372 fold enrichment over input
GCGTTTCA (ssRNA, constant regions annealed to DNA blockers; guide miR-122 5' phosphate) RNA 1: GAGUUCUACAGUCCGACGAUCCCAACGCGUUUCACACCUGGAAUUCUCGGGUGCCAA RNA 2: UGGAGUGUGACAAUGGUGUUUG DNA 1: GATCGTCGGACTGTAGAACTC DNA 2: TTGGCACCCGAGAATTCCA	0.125 fold enrichment over input	0.513 fold enrichment over input	0.227 fold enrichment over input	0.632 fold enrichment over input	0.326 fold enrichment over input
GCGCCTTA (ssRNA, constant regions annealed to DNA blockers; guide miR-122 5' phosphate) RNA 1: GAGUUCUACAGUCCGACGAUCCCAACGCGCCUUACACCUGGAAUUCUCGGGUGCCAA RNA 2: UGGAGUGUGACAAUGGUGUUUG DNA 1: GATCGTCGGACTGTAGAACTC DNA 2: TTGGCACCCGAGAATTCCA	0.125 fold enrichment over input	0.5 fold enrichment over input	0.194 fold enrichment over input	0.763 fold enrichment over input	
GCACCTTA (ssRNA, constant regions annealed to DNA blockers; guide miR-122 5' phosphate) RNA 1: GAGUUCUACAGUCCGACGAUCCCAACGCACCUUACACCUGGAAUUCUCGGGUGCCAA RNA 2: UGGAGUGUGACAAUGGUGUUUG DNA 1: GATCGTCGGACTGTAGAACTC DNA 2: TTGGCACCCGAGAATTCCA	0.132 fold enrichment over input	0.59 fold enrichment over input	0.307 fold enrichment over input	0.657 fold enrichment over input	0.717 fold enrichment over input
GCGTCCCA (ssRNA, constant regions annealed to DNA blockers; guide miR-122 5' phosphate) RNA 1: GAGUUCUACAGUCCGACGAUCCCAACGCGUCCCACACCUGGAAUUCUCGGGUGCCAA RNA 2: UGGAGUGUGACAAUGGUGUUUG DNA 1: GATCGTCGGACTGTAGAACTC DNA 2: TTGGCACCCGAGAATTCCA	0.126 fold enrichment over input	0.51 fold enrichment over input	0.215 fold enrichment over input	0.751 fold enrichment over input	0.169 fold enrichment over input
GTACCTCA (ssRNA, constant regions annealed to DNA blockers; guide miR-122 5' phosphate) RNA 1: GAGUUCUACAGUCCGACGAUCCCAACGUACCUCACACCUGGAAUUCUCGGGUGCCAA RNA 2: UGGAGUGUGACAAUGGUGUUUG DNA 1: GATCGTCGGACTGTAGAACTC DNA 2: TTGGCACCCGAGAATTCCA	0.149 fold enrichment over input	0.573 fold enrichment over input	0.44 fold enrichment over input	0.601 fold enrichment over input	1.57 fold enrichment over input
GTGTCCCA (ssRNA, constant regions annealed to DNA blockers; guide miR-122 5' phosphate) RNA 1: GAGUUCUACAGUCCGACGAUCCCAACGUGUCCCACACCUGGAAUUCUCGGGUGCCAA RNA 2: UGGAGUGUGACAAUGGUGUUUG DNA 1: GATCGTCGGACTGTAGAACTC DNA 2: TTGGCACCCGAGAATTCCA	0.125 fold enrichment over input	0.479 fold enrichment over input	0.249 fold enrichment over input	0.602 fold enrichment over input	0.268 fold enrichment over input
GCGCCTCA (ssRNA, constant regions annealed to DNA blockers; guide miR-122 5' phosphate) RNA 1: GAGUUCUACAGUCCGACGAUCCCAACGCGCCUCACACCUGGAAUUCUCGGGUGCCAA RNA 2: UGGAGUGUGACAAUGGUGUUUG DNA 1: GATCGTCGGACTGTAGAACTC DNA 2: TTGGCACCCGAGAATTCCA	0.131 fold enrichment over input	0.523 fold enrichment over input	0.233 fold enrichment over input	0.741 fold enrichment over input	0.304 fold enrichment over input
